We go through twelve compounds from PubChem BioAssay (NCATS).

Where “and” joins values, the source holds several entries; their conditions need not be identical. Equal values may be shown once. Results filed as inconclusive are left out. A structure can be active in one record and inactive in another. Calls of active or inactive are those of the source. Calls follow the shape of the dose curve; as a rule, active = well fitted curve in the direction sought with a large enough effect; inconclusive = small, poorly fitted or top-dose-only effect, or another doubt; inactive = no such curve, though single readings can be large; an effect the other way counts as inactive or inconclusive.

The subject of one test is C33A. Put plainly: Primary qHTS to identify gynecologic anti-cancer compounds using libraries of approved drugs and bioactive compounds (AID 1345084). Also: nearly all actives have a fitted effect of over 55% in size. Particulars: Gynecologic cancer cell panel viability, ATPlite luminescence, 48 h; series mostly up to 57.5 µM. The method, boiled down: (§1)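 Cells, 1,000 per well, were allowed to settle for 16 h at 37 C before compound addition. Five concentrations were tested for 48 h, and viability was read by ATPlite luminescence after 15 min at room temperature.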
For orientation: Quantitative high-throughput screening tests each substance at several concentrations.

Another test concerns CAOV3. The test is described as above. Particulars: Gynecologic cancer cell panel viability, ATPlite luminescence, 48 h; series mostly up to 57.5 µM. Put shortly:
as §1

The next test has as its system CASKI. Described as above. As to conditions: Gynecologic cancer cell panel viability, ATPlite luminescence, 48 h; series mostly up to 57.5 µM. Put shortly:
as §1
For orientation: Cellular ATP, detected with luciferase, serves as a proxy for viable cell number.

Another test has as its system Es-2. The test is described as above. Particulars: Gynecologic cancer cell panel viability, ATPlite luminescence, 48 h; series mostly up to 57.5 µM. The method, boiled down:
as §1

The test system of a further test is TAB165. Briefly: qHTS profiling for inhibitors of Plasmodium falciparum proliferation (AID 504749). Also: nearly all actives have a fitted effect of over 60% in size. As to conditions: P. falciparum in erythrocytes, SYBR Green DNA, 72 h; series mostly up to 28.7 µM. Put shortly: (§2)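 Readout was DNA-dye fluorescence from lysed cultures, ex 485/em 535 nm. Parasitized red cells had grown 72 h with compound; data scaled between 0.29 uM artemisinin and DMSO wells and corrected using vehicle-only plates.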

The test system of a further test is W2. The test is described as above. As to conditions: P. falciparum in erythrocytes, SYBR Green DNA, 72 h; series mostly up to 28.7 µM. Put shortly: as §2
For another test, the system named is KB-3-1. Briefly: Cytotoxic Profiling of Annotated Libraries Using Quantitative High-Throughput Screening (AID 1296008). Also: nearly all actives have a fitted effect of over 60% in size. As to max response: % is scaled to controls: 0 for no effect and ±100 for the full control effect. Particulars: Five cell lines viability, CellTiter-Glo ATP luminescence, 48-72 h; max response: stronger effect = lower value. The method, boiled down:
(§3)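 Cells exposed to compounds for 48 or 72 hr at 37 degrees Celsius. Viability read as ATP-coupled luminescence with CellTiter-Glo after 10 min at room temperature.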

The test system of the next test is MCC-26. Put plainly: qHTS assay to identify novel small-molecules to repurpose for Merkel cell carcinoma treatment (AID 1296009). Also: nearly all actives have a fitted effect of over 60% in size. Particulars: MCC and control cell lines, CellTiter-Glo viability, 72 h; series mostly up to 46 µM. Put shortly: (§4)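 Cells were incubated with compound for 72 hr at 37 degree celsius before CellTiter-Glo addition. Luminescence was normalized with no-cell wells as full cytotoxicity and DMSO as baseline.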

The test system of a further test is MKL-1. The description is as above. Particulars: MCC and control cell lines, CellTiter-Glo viability, 72 h; series mostly up to 46 µM. Put shortly:
as §4

Test [1] has as its system HaCat. Briefly: Cytotoxic Profiling of Annotated Libraries Using Quantitative High-Throughput Screening (AID 1296008). Also: nearly all actives have a fitted effect of over 60% in size. As to max response: % is scaled to controls: 0 for no effect and ±100 for the full control effect. Particulars: Five cell lines viability, CellTiter-Glo ATP luminescence, 48-72 h; max response: stronger effect = lower value. The method, boiled down: as §3
The subject of another test is HEK293. The test is described as above. As to conditions: Five cell lines viability, CellTiter-Glo ATP luminescence, 48-72 h; max response: stronger effect = lower value. The method, boiled down:
as §3

A further test has as its system MCC-13. Briefly: qHTS assay to identify novel small-molecules to repurpose for Merkel cell carcinoma treatment (AID 1296009). Also: nearly all actives have a fitted effect of over 60% in size. Particulars: MCC and control cell lines, CellTiter-Glo viability, 72 h; series mostly up to 46 µM. The method, boiled down: as §4
In another test the test system is MKL-2. Described as above. As to conditions: MCC and control cell lines, CellTiter-Glo viability, 72 h; series mostly up to 46 µM. The method, boiled down:
as §4

A further test relates to NIH3T3. Briefly: Cytotoxic Profiling of Annotated Libraries Using Quantitative High-Throughput Screening (AID 1296008). Also: nearly all actives have a fitted effect of over 60% in size. As to max response: % is scaled to controls: 0 for no effect and ±100 for the full control effect. As to conditions: Five cell lines viability, CellTiter-Glo ATP luminescence, 48-72 h; max response: stronger effect = lower value. Put shortly:
as §3

The subject of the next test is WaGa. Briefly: qHTS assay to identify novel small-molecules to repurpose for Merkel cell carcinoma treatment (AID 1296009). Also: nearly all actives have a fitted effect of over 60% in size. As to conditions: MCC and control cell lines, CellTiter-Glo viability, 72 h; series mostly up to 46 µM. The method, boiled down: as §4
In the next test the test system is UISO. Described as above. Particulars: MCC and control cell lines, CellTiter-Glo viability, 72 h; series mostly up to 46 µM. Put shortly: as §4
The subject of another test is CRL-7250. Briefly: Cytotoxic Profiling of Annotated Libraries Using Quantitative High-Throughput Screening (AID 1296008). Also: nearly all actives have a fitted effect of over 60% in size. As to max response: % is scaled to controls: 0 for no effect and ±100 for the full control effect. As to conditions: Five cell lines viability, CellTiter-Glo ATP luminescence, 48-72 h; max response: stronger effect = lower value. Put shortly:
as §3

Test [2] deals with HACAT. Put plainly: qHTS assay to identify novel small-molecules to repurpose for Merkel cell carcinoma treatment (AID 1296009). Also: nearly all actives have a fitted effect of over 60% in size. Particulars: MCC and control cell lines, CellTiter-Glo viability, 72 h; at 44.8 µM (top of the series) unless noted. The method, boiled down:
as §4

For a further test, the system named is HEK293T. The description is as above. As to conditions: MCC and control cell lines, CellTiter-Glo viability, 72 h; at 44.8 µM (top of the series) unless noted. The method, boiled down:
as §4
Potency is read from the fitted curve at half-maximal effect.

On to `CC(=O)Oc1c(C)c(C)c2c(c1C)CC[C@@](C)(CCC[C@H](C)CCC[C@H](C)CCCC(C)C)O2`, for which the Potency entry with C33A, in the test with CAOV3, in the test on CASKI and in the test on Es-2 was “inactive” throughout.
For the compound `COCCOC(=O)C1=C(C)NC(C)=C(C(=O)OC/C=C/c2ccccc2)C1c1cccc([N+](=O)[O-])c1` (stereo unspecified), the Potency in the test on TAB165 is 12.6 µM (active); in the test with W2 it was 9.53 µM (active); with MKL-1, 21.1 µM (active). The max response in the test with KB-3-1 was 22.9% (inactive). In addition, the Potency entry in the test with MCC-26 and in the test on Es-2 was “inactive” each time.
In the case of `CC1=C(CC(=O)O)c2cc(F)ccc2/C1=C\c1ccc(S(C)=O)cc1` (stereo unspecified), the Potency entry in the test on TAB165, in the test with C33A, in the test with CAOV3, with CASKI and in the test with Es-2 was “inactive” each time. Further, the result with HaCat [1] was inactive.
In the case of `CC(CN1c2ccccc2Sc2ccccc21)N(C)C` (stereo unspecified), the Potency result in the test with TAB165, in the test on MCC-13, in the test on MKL-1, in the test on MKL-2, with C33A and with CASKI was “inactive” each time. Also, the Potency entry in the test on Es-2 is “inactive”. Besides, the Potency in the test with HEK293 was 11.9 µM (active). Besides, the max response is 3.18% (inactive) in the test with HaCat [1] and 7.29% (inactive) in the test on KB-3-1.
In the case of `[Cl][In]([Cl])[Cl]`, the Potency with W2 is 7.57 µM (active). Further, the max response in the test on HEK293 was 1.84% (inactive); in the test with KB-3-1, 0.288% (inactive) and -3.71% (inactive); in the test with NIH3T3, -11.3% (inactive). Further, the Potency result in the test with MCC-26, in the test with MKL-1, in the test on MKL-2, with WaGa, in the test with C33A and in the test on CASKI was “inactive” in each case. Besides, the Potency entry in the test on Es-2 is “inactive”.
Regarding `CCN(CC)CCNC(=O)c1c(C)[nH]c(/C=C2\C(=O)Nc3ccc(F)cc32)c1C`, the Potency with TAB165 is 7.08 µM (active); in the test on W2 it was 4.26 µM (active); with HEK293, 8.41 µM (active); in the test on MCC-13 it was 23.7 µM (active); in the test with MKL-1 it was 2.99 µM (active); in the test on MKL-2, 2.99 µM (active). Further, the Potency in the test with UISO and with WaGa was 11.9 µM (active) each time. Besides, the figures for the max response in the test with KB-3-1 and with NIH3T3 were -5.42% (inactive) and -10.6% (inactive), respectively. Also, in the test with C33A, the Potency result was “inactive”.
For the compound `CC(=O)OCC(=O)[C@@]1(O)CC[C@H]2[C@@H]3CCC4=CC(=O)CC[C@]4(C)[C@H]3C(=O)C[C@@]21C`, the Potency entry with C33A, in the test on CAOV3, with CASKI and in the test on Es-2 was “inactive” throughout.
For `CC(C)c1c(C(=O)Nc2ccccc2)c(-c2ccccc2)c(-c2ccc(F)cc2)n1CC[C@@H](O)C[C@@H](O)CC(=O)O`, the Potency in the test with CRL-7250 is 6.68 µM (active) and 2.73 µM (active); in the test with MCC-13, 23.7 µM (active); in the test with MCC-26 it was 23.7 µM (active); in the test on MKL-1, 3.35 µM (active); in the test with MKL-2, 2.66 µM (active); in the test with UISO, 10.6 µM (active). For the same compound, the Potency with WaGa is 7.5 µM (active). The max response was -3.5% (inactive) in the test on KB-3-1; -9.75% (inactive) and 4.05% (inactive) in the test on NIH3T3. The Potency result in the test on C33A, in the test on CAOV3, in the test on CASKI and with Es-2 was “inactive” in each case.
As for `OCCN1CCN(CCCN2c3ccccc3Sc3ccc(Cl)cc32)CC1`, the Potency in the test with W2 was 3.22 µM (active); with HEK293, 11.9 µM (active); with MCC-26, 26.6 µM (active); with UISO, 26.6 µM (active); with C33A, 20 µM (active); in the test on CASKI, 25.1 µM (active). For the same compound, the max response in the test with KB-3-1 is -16% (inactive).
On to `NC(=O)N/N=C/c1ccc([N+](=O)[O-])o1`, for which the Potency is 9.53 µM (active) in the test with W2; 24.3 µM (active) in the test with MKL-1; 15.4 µM (active) in the test with MKL-2; 38.6 µM (active) in the test on WaGa; 31.6 µM (active) and inactive in the test with Es-2. Further, the max response in the test with CRL-7250 is -6.15% (inactive); with HaCat [1], -0.194% (inactive); in the test with KB-3-1, -7.34% (inactive) and -25.8% (inactive); in the test on NIH3T3 it was 3.44% (inactive). Moreover, the outcome in the test with HaCat [1] and in the test on HACAT [2] was inactive. Also, the Potency result in the test with MCC-13, in the test on MCC-26, in the test on UISO, in the test on C33A, in the test with CAOV3 and in the test with CASKI was “inactive” throughout.
Take `NC1[C@H]2CN(c3nc4c(cc3F)c(=O)c(C(=O)O)cn4-c3ccc(F)cc3F)C[C@@H]12` (stereo partly specified): the Potency is 15 µM (active) with HEK293, 16.8 µM (active) with NIH3T3, 26.6 µM (active) in the test with UISO and 21.1 µM (active) in the test with WaGa. In addition, the Potency entry in the test on MCC-26 and with CASKI was “inactive” each time.
As to `CN1[C@@H]2CC(OC(=O)[C@H](CO)c3ccccc3)C[C@H]1[C@@H]1O[C@@H]12` (stereo partly specified), the compound was classed as inactive in the test with HEK293T. The Potency entry in the test with MCC-13, in the test on MKL-1, in the test with C33A, in the test on CASKI and with Es-2 was “inactive” throughout.
